Calls of active or inactive are those of the source.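 How the source made its calls, unless noted: active means visually confirmed hit in the image check and inhibition above 20%; inconclusive means visually confirmed hit but inhibition not above 20%; inactive means no visual hit in the image check.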
Test: inhibitors of mutant huntingtin aggregation, primary screen, imaging, exon1htt(103Q)mCFP cells, high-content imaging (AID 483;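 active means visual image review flags a hit and inhibition of aggregation exceeds 20%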;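 further: compound exposure lasted 3 days before fixation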;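 on nuclei count: percent of the per-plate median nuclei count of sample wells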)
Settings: exon1htt(103Q)mCFP cell line, aggregate imaging, at 2 µM; inhibition of aggregation: stronger effect = higher value; nuclei count: measured here: cell count, toxicity

SMILES	inhibition of aggregation	nuclei count
CN1CCN(S(=O)(=O)c2ccc(Sc3nnc(-c4cccs4)n3-c3ccccc3)nc2)CC1	-9% (inactive)	104%
CC(C)N(C=O)C1(C(=O)NC2CCCCC2)CCCCC1	15.2% (inactive)	114%
COc1ccc(NC(=O)CSc2nnc(-c3ccncc3)n2CC2CCCO2)c(OC)c1 (configuration not stated)	18.1% (inactive)	87.6%
CC1(C)CC(=O)c2cnc(NCc3ccco3)nc2C1	-7.2% (inactive)	96.1%
c1ccc2c(c1)C(=Nn1cnnc1)c1ccccc1-2	15.7% (inactive)	101%
O=C(CN1C(=O)NC(Cc2ccccc2)C1=O)Nc1ccccc1 (configuration not stated)	8.9% (inactive)	59.4%
O=C1CSC(c2cn(-c3ccccc3)nc2-c2ccccc2)N1Cc1ccco1 (configuration not stated)	5.2% (inactive)	108%
CN(C)S(=O)(=O)c1ccc2c(c1)C(CC(=O)O)OC2=O (configuration not stated)	13.2% (inactive)	109%
COc1ccc2nc(NC(=O)CSc3nnc(-c4ccoc4C)n3C)sc2c1	-2.4% (inactive)	97.8%
COCCn1nnnc1C(C(C)C)N(Cc1cccnc1)Cc1ccccc1Cl (configuration not stated)	8.9% (inactive)	108%
O=C(NCc1cccs1)C(Cc1ccccc1)NS(=O)(=O)c1cccs1 (configuration not stated)	0% (inactive)	108%
COC(=O)C1=C(C)N(c2ccc(C(=O)OC)cc2)C(=O)C1	-26.4% (inactive)	87.2%
Cc1ccc(-n2c3c(cc(C(=O)O)c2=O)C(=O)CC(C)(C)C3)cc1	6.9% (inactive)	109%
COc1ccc(OC)c(NC(=O)CCN2CCN(c3ccccc3F)CC2)c1	10.6% (inactive)	81.2%
OCc1nc(CO)n(Cc2ccccc2)n1	-12.2% (inactive)	112%
O=C(COc1ccc(Cl)cc1)Nc1nc(-c2cccs2)cs1	-1.6% (inactive)	110%
CCNS(=O)(=O)c1ccc(S(=O)(=O)N(Cc2ccccn2)C2CCCCC2)cc1	6.6% (inactive)	108%
CC1N=C2c3ccccc3N=C(SCc3cc(=O)n4cc(Cl)ccc4n3)N2C1=O (configuration not stated)	18.8% (inactive)	102%
CCOC(=O)C1=C(C)N(C)C(C)=C(C(=O)OCC)C1c1cccnc1	-14.4% (inactive)	93.8%
FC(F)Sc1nnc(-c2cccs2)n1-c1ccccc1	-10.1% (inactive)	95.3%
Cc1noc(NS(=O)(=O)c2ccc(N3C(=O)c4ccccc4C3=O)cc2)c1C	6.1% (inactive)	104%
CC(=O)N1CCc2cc(S(=O)(=O)NCCC3=CCCCC3)ccc21	-11.2% (inactive)	123%
Cc1onc(-c2ccccc2)c1C(N)=O	-1.6% (inactive)	98.5%
CC(C(=O)Nc1ccccc1-c1ccccc1)N1CCN(C(=O)c2ccco2)CC1 (configuration not stated)	14% (inactive)	75%
CNC(=O)CSc1nnc(-c2cc(C)cc(C)c2)o1	0.4% (inactive)	123%
CCOc1ccc(Cl)cc1S(=O)(=O)N1CCCC1	0.2% (inactive)	101%

Test: inhibitors of E-selectin induction by TNFa, primary screen, imaging, HUVEC, immunofluorescence, MLSMR starter and 10KST1 sets (AID 487);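 on inhibition: signal is fraction of cell area covered by stained E-selectin grains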;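 on nuclei count: 100% = median nuclei count of all wells on the same plate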
Settings: HUVEC TNFalpha-induced E-selectin immunofluorescence imaging, at 2 µM; inhibition: stronger effect = higher value; nuclei count: measured here: cell number, toxicity

SMILES	nuclei count	inhibition
CCC(=NC(C)c1ccccc1)c1c(O)n(C)c(=O)n(C)c1=O (configuration not stated)	133%	-50.4% (inactive)
O=C(c1ccc(S(=O)(=O)N2CCOCC2)cc1)N1CCc2ccccc2C1	118%	-103% (inactive)
CCOC(=O)C1CCN(C(=O)C2CCN(S(=O)(=O)c3cc(Cl)ccc3Cl)CC2)CC1	96.7%	4.5% (inactive)
CCn1cnc2cc(NCc3cccc(OC)c3O)ccc21	88%	-18.2% (inactive)
CC(OC1=CC(=O)CCC1)C(=O)c1ccccc1 (configuration not stated)	72.3%	24.1% (inactive)
CCC(=O)N1CCc2cc(S(=O)(=O)CCC(=O)Nc3ccc(C)c(F)c3)ccc21	136%	-119% (inactive)
Cc1ccc(Cl)cc1NC(=O)CSc1nnc(C)n1-c1ccccc1	96%	-16% (inactive)
O=C(CN1CCOCC1)Nc1cccc(C(=O)Nc2cccc(C(F)(F)F)c2)c1	89.1%	1.6% (inactive)
COc1cccc(NC(=O)COc2ccccc2C(N)=O)c1	78%	14.7% (inactive)
COc1ccc(C)cc1S(=O)(=O)N1CCN(Cc2ccccc2)CC1	102%	-41.3% (inactive)
Cc1ccc(OCC(O)Cn2c(=N)n(CCN3CCCCC3)c3ccccc32)cc1 (configuration not stated)	96.8%	-6.5% (inactive)
CCCCC(NC(C)=O)c1nc2ccccc2n1CCC (configuration not stated)	94.3%	37.8% (inactive)
O=C(c1cc(-c2ccco2)nn1-c1cccc(Cl)c1)N1CCCCC1	100%	1.9% (inactive)
COC(=O)C1=C(C)NC(=O)C1(NC(=O)CN1CCCC1=O)C(F)(F)F (configuration not stated)	133%	-79.8% (inactive)
CN1CCN(S(=O)(=O)c2ccc(Sc3nnc(-c4cccs4)n3-c3ccccc3)nc2)CC1	142%	-140% (inactive)
CC(C)N(C=O)C1(C(=O)NC2CCCCC2)CCCCC1	113%	-9.4% (inactive)
COc1ccc(NC(=O)CSc2nnc(-c3ccncc3)n2CC2CCCO2)c(OC)c1 (configuration not stated)	119%	-89.2% (inactive)
CC1(C)CC(=O)c2cnc(NCc3ccco3)nc2C1	150%	-165% (inactive)
c1ccc2c(c1)C(=Nn1cnnc1)c1ccccc1-2	122%	-107% (inactive)
O=C(CN1C(=O)NC(Cc2ccccc2)C1=O)Nc1ccccc1 (configuration not stated)	111%	-32.2% (inactive)

SMILES	nuclei count	inhibition
O=C1CSC(c2cn(-c3ccccc3)nc2-c2ccccc2)N1Cc1ccco1 (configuration not stated)	88.2%	-89.3% (inactive)
CN(C)S(=O)(=O)c1ccc2c(c1)C(CC(=O)O)OC2=O (configuration not stated)	105%	27.5% (inactive)
COc1ccc2nc(NC(=O)CSc3nnc(-c4ccoc4C)n3C)sc2c1	104%	-28.8% (inactive)
COCCn1nnnc1C(C(C)C)N(Cc1cccnc1)Cc1ccccc1Cl (configuration not stated)	111%	-72.3% (inactive)
O=C(NCc1cccs1)C(Cc1ccccc1)NS(=O)(=O)c1cccs1 (configuration not stated)	111%	-26.1% (inactive)
COC(=O)C1=C(C)N(c2ccc(C(=O)OC)cc2)C(=O)C1	105%	23.7% (inactive)
Cc1ccc(-n2c3c(cc(C(=O)O)c2=O)C(=O)CC(C)(C)C3)cc1	110%	3.1% (inactive)
COc1ccc(OC)c(NC(=O)CCN2CCN(c3ccccc3F)CC2)c1	101%	-63.8% (inactive)
OCc1nc(CO)n(Cc2ccccc2)n1	86.8%	42.4% (inactive)
O=C(COc1ccc(Cl)cc1)Nc1nc(-c2cccs2)cs1	114%	-32.4% (inactive)
CCNS(=O)(=O)c1ccc(S(=O)(=O)N(Cc2ccccn2)C2CCCCC2)cc1	100%	-3.6% (inactive)
CC1N=C2c3ccccc3N=C(SCc3cc(=O)n4cc(Cl)ccc4n3)N2C1=O (configuration not stated)	92.4%	32.4% (inactive)
CCOC(=O)C1=C(C)N(C)C(C)=C(C(=O)OCC)C1c1cccnc1	115%	-55.9% (inactive)
FC(F)Sc1nnc(-c2cccs2)n1-c1ccccc1	122%	-146% (inactive)
Cc1noc(NS(=O)(=O)c2ccc(N3C(=O)c4ccccc4C3=O)cc2)c1C	93.6%	-0.4% (inactive)
CC(=O)N1CCc2cc(S(=O)(=O)NCCC3=CCCCC3)ccc21	141%	-71.2% (inactive)
Cc1onc(-c2ccccc2)c1C(N)=O	159%	-158% (inactive)
CC(C(=O)Nc1ccccc1-c1ccccc1)N1CCN(C(=O)c2ccco2)CC1 (configuration not stated)	97.9%	-63.4% (inactive)
CNC(=O)CSc1nnc(-c2cc(C)cc(C)c2)o1	124%	-34.6% (inactive)
CCOc1ccc(Cl)cc1S(=O)(=O)N1CCCC1	122%	-46.5% (inactive)
